# According to the antibiotic and cytotoxicity screens of Wong et al. (2023):
# Hit rate of the full screen: of about 39,000 compounds, about 1,500 (3.8%) were called active. What follows is part of a selection rich in actives, with near analogues and random picks from the rest.
# Tested on: HSkMC (human skeletal muscle cells)
# Experiment: cytotoxicity call (relative viability < 0.9)
# Settings: 10 µM
row,Compound,cytotoxicity call
1,C[C@H](CO)N1C[C@H](C)[C@H](CN(C)Cc2ccncc2)Oc2c(NC(=O)Nc3cccc4ccccc34)cccc2C1=O,inactive
2,COc1cccc(S(=O)(=O)N[C@H]2CC[C@H](CCn3cc(-c4ccccc4OC)nn3)O[C@H]2CO)c1,inactive
3,C[C@@H]1CN([C@@H](C)CO)C(=O)c2cccc(NC(=O)Nc3ccccc3)c2O[C@@H]1CN(C)Cc1ccc(-c2ccccc2)cc1,active
4,C=CCNC1=C2C[C@H](C)C[C@H](OC)[C@@H](O)[C@H](C)/C=C(\C)[C@H](OC(N)=O)[C@H](OC)/C=C/C=C(\C)C(=O)NC(=CC1=O)C2=O,active
5,C[C@@H]1CN([C@@H](C)CO)C(=O)c2cc(NC(=O)Nc3cccc4ccccc34)ccc2O[C@@H](C)CCCCO[C@H]1CN(C)C(=O)Nc1cccc2ccccc12,inactive
6,C[C@@H]1CCCCO[C@@H](CN(C)C(=O)Nc2ccccc2)[C@@H](C)CN([C@@H](C)CO)C(=O)c2cc(NC(=O)Nc3cccc4ccccc34)ccc2O1,inactive
7,O[C@H]1[C@H](O)[C@@H](O)[C@H](O)[C@H](O)[C@H]1O,inactive
8,C[C@@H]1CN([C@@H](C)CO)C(=O)c2cc(NC(=O)CCCN(C)C)ccc2O[C@@H](C)CCCCO[C@@H]1CN(C)CC1CCCCC1,inactive
9,COc1ccc(S(=O)(=O)N(C)C[C@H]2Oc3ccc(NS(=O)(=O)c4ccc(C)cc4)cc3C(=O)N([C@H](C)CO)C[C@@H]2C)cc1,inactive
10,C[C@H]1CN([C@@H](C)CO)C(=O)c2cccc(NS(=O)(=O)c3ccc(F)cc3)c2O[C@@H]1CN(C)C(=O)Nc1ccc(C(F)(F)F)cc1,inactive
11,C[C@@H]1CCCCO[C@@H](CN(C)S(=O)(=O)c2ccc(F)cc2)[C@H](C)CN([C@H](C)CO)C(=O)c2cc(NS(=O)(=O)c3ccc(Cl)cc3)ccc2O1,inactive
12,O=C(C[C@@H]1C[C@@H]2c3cc(NC(=O)Nc4ccc(C(F)(F)F)cc4)ccc3O[C@@H]2[C@H](CO)O1)NCc1cc(F)ccc1F,inactive
13,C[C@H](CO)N1C[C@H](C)[C@H](CN(C)CC2CCCCC2)Oc2ccc(NC(=O)Nc3cccc4ccccc34)cc2CC1=O,inactive
14,COc1ccccc1CN(C)C[C@@H]1OCc2ccccc2-c2c(n(C)c3ccccc23)C(=O)N([C@@H](C)CO)C[C@H]1C,inactive
15,C[C@@H]1CN([C@H](C)CO)C(=O)c2cc(NC(=O)Nc3ccccc3)ccc2O[C@@H](C)CCCCO[C@@H]1CN(C)Cc1ccc(C(F)(F)F)cc1,inactive
16,Cc1ccc(S(=O)(=O)Nc2ccc3c(c2)C(=O)N([C@@H](C)CO)C[C@@H](C)[C@@H](CN(C)C(=O)c2ccccc2)OCCCC[C@@H](C)O3)cc1,inactive
17,COC1=C(N)C(=O)c2nc(-c3nc(C(=O)O)c(C)c(-c4ccc(OC)c(OC)c4O)c3N)ccc2C1=O,active
18,C[C@@H]1CCCCO[C@@H](CN(C)S(=O)(=O)c2ccccc2)[C@H](C)CN([C@@H](C)CO)C(=O)c2cc(NC(=O)Nc3ccc(C(F)(F)F)cc3)ccc2O1,inactive
19,C[C@H]1CCCCO[C@H](CN(C)Cc2ccncc2)[C@@H](C)CN([C@@H](C)CO)C(=O)c2cc(NC(=O)CCC(F)(F)F)ccc2O1,inactive
20,CC(C)(C)[S@](=O)N1Cc2cc(C(=O)N3CCCCC3)nc(-c3cccc(C4=CCCC4)c3)c2[C@@H]1CCO,inactive
21,C[C@@H]1CN([C@H](C)CO)C(=O)c2cc(NC(=O)C3CCCCC3)ccc2O[C@@H](C)CCCCO[C@H]1CN(C)Cc1ccccc1,inactive
22,CCC(C)C(N)C(=O)O (stereo not given),inactive
23,Cc1noc(C)c1NC(=O)N(C)C[C@H]1Oc2ccc(NS(C)(=O)=O)cc2CC(=O)N([C@H](C)CO)C[C@@H]1C,inactive
24,C[C@H]1CN([C@@H](C)CO)C(=O)c2cccc(NC(=O)Nc3ccc(C(F)(F)F)cc3)c2O[C@@H]1CN(C)S(=O)(=O)c1ccc(Cl)cc1,active
25,C=CCC[C@H](Cc1ccc(F)cc1)C(=O)O[C@H](CNC(=O)[C@@H](CC=C)CC(=O)N(CCO)Cc1ccccc1)c1ccccc1,inactive

row,Compound,cytotoxicity call
1,C[C@@H]1CN([C@@H](C)CO)C(=O)c2cc(NC(=O)Cn3cnnn3)ccc2O[C@@H]1CN(C)Cc1ccc(C(F)(F)F)cc1,inactive
2,C[C@H](CO)N1C[C@H](C)[C@H](CN(C)S(=O)(=O)c2ccc(F)cc2)Oc2c(NC(=O)Nc3cccc4ccccc34)cccc2C1=O,active
3,COc1ccc(S(=O)(=O)Nc2ccc3c(c2)CC(=O)N([C@H](C)CO)C[C@@H](C)[C@@H](CN(C)S(=O)(=O)c2ccc(OC)cc2)O3)cc1,inactive
4,CC(C)n1c(C=CC(O)CC(O)CC(=O)[O-])c(-c2ccc(F)cc2)c2ccccc21.[Na+] (stereo not given),inactive
5,C[C@@H]1CCCCO[C@H](CN(C)C(=O)Nc2cccc3ccccc23)[C@H](C)CN([C@H](C)CO)C(=O)c2cc(NS(=O)(=O)c3cn(C)cn3)ccc2O1,active
6,C[C@@H]1CN([C@H](C)CO)C(=O)c2cc(NC(=O)C3CCCCC3)ccc2O[C@@H](C)CCCCO[C@H]1CN(C)S(=O)(=O)c1ccccc1,inactive
7,NC(=O)N1CCC(CC(=O)N2CCC([C@H]3c4ncc(Br)cc4CCc4cc(Cl)cc(Br)c43)CC2)CC1,inactive
8,C[C@@H]1CN([C@H](C)CO)C(=O)Cc2cc(NS(C)(=O)=O)ccc2O[C@@H]1CN(C)Cc1ccc(C(F)(F)F)cc1,inactive
9,C[C@H](CO)N1C[C@H](C)[C@H](CN(C)Cc2ccc(Cl)c(Cl)c2)Oc2ccc(NS(=O)(=O)c3ccccc3)cc2C1=O,inactive
10,C[C@@H]1CN([C@H](C)CO)C(=O)c2c(c3ccccc3n2C)-c2ccccc2CO[C@@H]1CN(C)C(=O)Nc1cccc(Cl)c1Cl,active
11,C[C@@H]1CN([C@@H](C)CO)C(=O)Cc2cc(NS(=O)(=O)c3cccs3)ccc2O[C@H]1CN(C)Cc1ccc(Cl)c(Cl)c1,inactive
12,CNC(=O)CN1CCN2CCN(CC(=O)NC)CC(=O)[O][Gd]([O]C(=O)C2)[O]C(=O)C1,inactive
13,C[C@@H]1CN([C@H](C)CO)C(=O)Cc2cc(NC(=O)Nc3ccc4c(c3)OCO4)ccc2O[C@@H]1CN(C)Cc1ccc(Cl)c(Cl)c1,active
14,N#Cc1cc(F)cc(Oc2ccc(S(=O)(=O)C(F)F)c3c2CC(F)(F)[C@@H]3O)c1.N#Cc1cc(F)cc(Oc2ccc(S(=O)(=O)C(F)F)c3c2CC(F)(F)[C@H]3O)c1,inactive
15,C[C@H]1CN([C@@H](C)CO)S(=O)(=O)c2ccc(C#Cc3ccccc3F)cc2O[C@H]1CN(C)C(=O)c1ccc2c(c1)OCO2,inactive
16,C[C@@H]1CCCCO[C@@H](CN(C)S(=O)(=O)c2cccs2)[C@H](C)CN([C@@H](C)CO)C(=O)c2cc(NC(=O)Nc3ccc(F)cc3)ccc2O1,inactive
17,C[C@@H]1CN([C@H](C)CO)C(=O)Cc2cc(NC(=O)Nc3ccc(C(F)(F)F)cc3)ccc2O[C@H]1CN(C)C(=O)Nc1ccc(C(F)(F)F)cc1,active
18,CCOC(=O)[C@H]1C/C=C/C[C@H](C(=O)OCC)C(=O)O[C@H]2[C@@H](OC)O[C@H](CO)[C@@H](OC(=O)Nc3ccc(OC)cc3)[C@@H]2OC1=O,inactive
19,C[C@H]1O[C@@H](OC(=O)[C@]23CCC(C)(C)C[C@H]2C2=CC[C@H]4[C@@]5(C)CC[C@H](O[C@@H]6O[C@H](C(=O)O)[C@@H](O)[C@H](O[C@@H]7OC[C@@H](O)[C@H](O)[C@H]7O)[C@H]6O[C@@H]6O[C@H](CO)[C@H](O)[C@H](O)[C@H]6O)[C@@](C)(C=O)[C@@H]5CC[C@@]4(C)[C@]2(C)C[C@H]3O)[C@H](O[C@H]2O[C@@H](CO)[C@@H](O)[C@@H](O)[C@@H]2O)[C@@H](O)[C@H]1O[C@@H]1O[C@H](C)[C@@H](O[C@H]2OC[C@@H](O)[C@@H](O)[C@@H]2O)[C@H](O)[C@@H]1O,inactive
20,C[C@@H]1CCCCO[C@H](CN(C)Cc2ccc(C(F)(F)F)cc2)[C@H](C)CN([C@H](C)CO)C(=O)c2cc(NC(=O)c3ccccc3)ccc2O1,inactive
21,O=C(C[C@@H]1CC[C@H]2[C@@H](COC[C@H](O)CN2C(=O)c2ccccc2)O1)N1CCOCC1,inactive
22,S=C1C=C(N2CCCCC2)C[C@H](c2ccc(Cl)cc2)S1,inactive
23,C[C@@H]1CN([C@H](C)CO)C(=O)Cc2cc(NC(=O)Cn3cnnn3)ccc2O[C@H]1CN(C)S(=O)(=O)c1cccs1,inactive
24,CC(C)NC(=O)N(C)C[C@@H]1Oc2ccc(NS(=O)(=O)c3cn(C)cn3)cc2CC(=O)N([C@H](C)CO)C[C@@H]1C,inactive
25,CC(C)NC(=O)N(C)C[C@H]1Oc2cc(-c3ccccc3F)ccc2S(=O)(=O)N([C@H](C)CO)C[C@H]1C,inactive
